The values below come from PubChem BioAssay (NCI).

The structures appear in SMILES notation. This is part of a sample that, as a whole, favours compounds with a hit. Of some 83,000 tested, about 20% had one in any assay.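 Negative percent growth values reflect cell death: -40 means 40% of the cells present at the start died, and -100 means all died.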 Values without a mark were called inactive. Calls of active or inactive are those of the source. The calls were made as follows: active = growth percent below 10; inactive = the rest.

Some test systems named below: EKVX NSCLC; SN12C renal; UO-31 renal; TK-10 renal; ACHN renal; CAKI-1 renal; A498 renal; CCRF-CEM leukemia; MOLT-4 leukemia; SR leukemia.
Common to all, as to experiment: NCI-60 one-dose screen, 48 h (100 = growth as untreated, 0 = no growth, -100 = all killed)
Holding throughout (details): 10 µM unless noted

Turning to `Cc1cc(C(C)(C)c2cc(C)c(O)c(CN(C)C)c2)cc(CN(C)C)c1O`, the growth was 92.3% with EKVX NSCLC; 96.3% in the test with SN12C renal; 59.4% in the test on UO-31 renal; 94.2% in the test on TK-10 renal; 86.2% with ACHN renal; 79.6% in the test with CAKI-1 renal. Besides, the growth with A498 renal is 69.5%; with CCRF-CEM leukemia it was 100%; with MOLT-4 leukemia, 87.4%; with SR leukemia, 74.8%.

Regarding `Clc1ccc([C@@H]2C[C@@H]3Cc4cc(Br)c5ccccc5c4N2O3)c(Cl)c1`, the growth in the test on EKVX NSCLC was 108%; in the test on SN12C renal, 96.8%; in the test with UO-31 renal it was 64%; in the test with TK-10 renal it was 90.2%; in the test with ACHN renal it was 81.6%; in the test with CAKI-1 renal, 73.6%. Besides, the growth in the test with A498 renal is 87%; with CCRF-CEM leukemia it was 66.5%; with MOLT-4 leukemia, 78%; with SR leukemia, 20.8%.

As for `COc1cc(-c2cc(C(=O)Nc3nc4ccccc4s3)nc3cc(-c4ccccc4)nn23)cc(OC)c1OC`, the growth with EKVX NSCLC is 107%; in the test with SN12C renal, 99.5%; in the test on UO-31 renal, 87.9%; with TK-10 renal, 106%; with ACHN renal it was 101%; with CAKI-1 renal it was 84.6%. Further, the growth is 127% in the test with A498 renal, 72.3% with CCRF-CEM leukemia, 76% with MOLT-4 leukemia and 67% in the test with SR leukemia.

As to `COc1cc(/C=C/c2nnc(-c3cc(-c4ccccc4)n[nH]3)o2)cc(OC)c1OC`, the growth in the test with EKVX NSCLC is 102%; with SN12C renal, 99.5%; with UO-31 renal, 80%; in the test with TK-10 renal, 123%; in the test on ACHN renal, 91.3%; with CAKI-1 renal, 89.4%. For the same compound, the growth in the test on A498 renal was 105%; in the test with CCRF-CEM leukemia, 75.9%; in the test with MOLT-4 leukemia it was 69%; with SR leukemia it was 86.4%.

Turning to `C=C(C[C@@](O)(C(=O)Oc1ccccc1)C(=O)C1CCCCC1)c1ccccc1`, the growth in the test on EKVX NSCLC was 94.4%; in the test with SN12C renal, 98%; in the test on UO-31 renal, 83.8%; in the test on TK-10 renal, 97.7%; in the test on ACHN renal it was 112%; in the test on CAKI-1 renal it was 87.3%. In addition, the growth was 106% in the test with A498 renal, 95.4% with CCRF-CEM leukemia, 101% in the test on MOLT-4 leukemia and 103% with SR leukemia.

As for `CC(=O)NC1(C(=O)O)CCCC1`, the growth is 112% with EKVX NSCLC; 114% in the test with SN12C renal; 99.9% in the test on UO-31 renal; 117% in the test on TK-10 renal; 105% in the test on ACHN renal; 111% in the test on CAKI-1 renal. Besides, the growth was 105% in the test with A498 renal, 96.4% in the test on CCRF-CEM leukemia, 109% with MOLT-4 leukemia and 108% with SR leukemia.

As to `COc1ccc(Cn2cc3c(c2-c2ccccc2)CCc2cncnc2-3)cc1`, the growth was 48.4% with EKVX NSCLC; 62.7% in the test with SN12C renal; 55.2% in the test on UO-31 renal; 109% with TK-10 renal; 76.8% in the test with ACHN renal; 36.2% in the test on CAKI-1 renal. In addition, the growth was 45.8% in the test on A498 renal, 42.6% in the test on CCRF-CEM leukemia, 80% with MOLT-4 leukemia and 57.7% in the test on SR leukemia.

As to `Cc1cc(C)n2nc(SCC(=O)Nc3sc4c(c3C(N)=O)CCC4)nc2n1`, the growth in the test on EKVX NSCLC was 100%; with SN12C renal, 103%; in the test on UO-31 renal, 74.1%; in the test with TK-10 renal, 125%; in the test on ACHN renal, 112%; in the test with CAKI-1 renal, 94.7%. Further, the growth in the test with A498 renal is 95.7%; in the test on CCRF-CEM leukemia, 102%; in the test with MOLT-4 leukemia, 109%; with SR leukemia it was 144%.

For `O[C@@H]1Cc2ccc3ccccc3c2N[C@H](c2ccoc2)C1`, the growth was 95.9% in the test on EKVX NSCLC; 103% in the test with SN12C renal; 82.3% in the test with UO-31 renal; 106% in the test with TK-10 renal; 103% in the test with ACHN renal; 96.6% in the test on CAKI-1 renal. The growth with A498 renal was 84.4%; with CCRF-CEM leukemia it was 81.3%; with MOLT-4 leukemia, 88.2%; in the test on SR leukemia it was 93.3%.

For the compound `O=C(Nc1ccncc1)C(=O)c1cn(S(=O)(=O)c2cccc(F)c2)c2ccccc12`, the growth in the test on EKVX NSCLC was 35.4%; with SN12C renal, 49.1%; in the test with UO-31 renal it was 56.7%; in the test with TK-10 renal, 84.1%; in the test with ACHN renal, 55.9%; in the test on CAKI-1 renal, 33.5%. The growth is 60.2% with A498 renal, 38.7% with CCRF-CEM leukemia, 35% with MOLT-4 leukemia and 16.5% in the test on SR leukemia.

As for `NCCCc1nnc(CCC(=O)c2nc3ccccc3[nH]2)o1`, the growth in the test with EKVX NSCLC was 117%; with SN12C renal it was 92.3%; with UO-31 renal it was 91.8%; in the test on TK-10 renal, 102%; with ACHN renal, 97.1%; in the test on CAKI-1 renal, 103%. The growth in the test with A498 renal is 97.4%; in the test with CCRF-CEM leukemia, 90.9%; in the test with MOLT-4 leukemia it was 98.2%; with SR leukemia, 84.5%.

On to `c1ccc(-n2nnnc2-c2cccc3ccccc23)cc1`, for which the growth in the test on EKVX NSCLC is 54.1%; in the test with SN12C renal, 39.9%; with UO-31 renal, 28.7%; in the test on TK-10 renal it was 13.8%; in the test with ACHN renal it was 52.9%; with CAKI-1 renal, 21.8%. The growth in the test on A498 renal was 32.6%; with CCRF-CEM leukemia, 9.58% (active); in the test on MOLT-4 leukemia, 29.8%; in the test on SR leukemia it was 20.5%.

With `OC(Cc1cccnc1)c1ccccc1` (stereo not given), the growth was 113% in the test on EKVX NSCLC; 99.3% in the test with SN12C renal; 93.3% in the test with UO-31 renal; 109% with TK-10 renal; 101% with ACHN renal; 119% with CAKI-1 renal. The growth with A498 renal was 86.5%; in the test with CCRF-CEM leukemia, 80.2%; in the test with MOLT-4 leukemia, 94.3%; in the test with SR leukemia, 92.6%.
